Measurements taken from PubChem BioAssay (NCI).
Compounds without any hit were thinned out: in the full panel of roughly 79,000, 15% have a hit. Values without a mark were called inactive. Activity calls are given as the source filed them. Cut-off read from the data, not from the text of the source: active = growth inhibition above about 70%; inactive = the rest.

Legend:
[1] = NCI Yeast Anticancer Drug Screen. Data for the rad50 strain (AID 155);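 note: 0% = growth of vehicle-only cultures of the same strain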; settings: S. cerevisiae rad50 strain growth inhibition; at 50.0 µM; hits give high values
Procedure, shortened: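 Yeast carrying a defined DNA repair defect were exposed to test compounds, and growth was compared with vehicle-treated controls to give percent inhibition.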

[2] = NCI Yeast Anticancer Drug Screen. Data for the mec2-1 strain (AID 157); settings: S. cerevisiae mec2-1 strain, at 50.0 µM, hits give high values
Procedure, shortened: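 Yeast mec2-1 mutant treated with compound. Readout: growth inhibition vs vehicle controls.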

[3] = NCI Yeast Anticancer Drug Screen. Data for the sgs1 mgt1 strain (AID 161);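 note: 0% = growth of cultures given vehicle only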; settings: S. cerevisiae sgs1 mgt1 strain, at 50.0 µM, hits give high values
Procedure, shortened: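 Genetically altered yeast, compound exposure, growth inhibition relative to vehicle.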

[4] = NCI Yeast Anticancer Drug Screen. Data for the cln2 rad14 strain (AID 165);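 note: 0% = growth equal to vehicle treated cultures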; settings: S. cerevisiae cln2 rad14 strain, at 50.0 µM, hits give high values
Procedure, shortened: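 cln2 rad14 yeast strain; compound exposure; growth inhibition read vs vehicle controls.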

[5] = NCI Yeast Anticancer Drug Screen. Data for the bub3 strain (AID 167); settings: S. cerevisiae bub3 mutant strain, at 50.0 µM, hits give high values
Procedure, shortened: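 Compounds were applied to a genetically altered yeast strain carrying a cell-cycle control defect. Growth inhibition was scored against vehicle-treated controls.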

[6] = NCI Yeast Anticancer Drug Screen. Data for the mlh1 rad18 strain (AID 175); settings: S. cerevisiae mlh1 rad18 strain growth inhibition; at 50.0 µM; hits give high values
Procedure, shortened: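 Yeast w/ defined DNA-repair lesions; compound exposure; growth vs vehicle controls → % inhibition.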

Compound	growth inhibition [1]	growth inhibition [2]	growth inhibition [3]	growth inhibition [4]	growth inhibition [5]	growth inhibition [6]
CN(C)c1ccccc1C(=O)N/N=C\c1ccc(O)c(O)c1	17.6%	14.2%	19.5%	5.75%	12.4%	22.2%
CNc1ccn(C2OC(CO)C(O)C2O)c(=O)n1 (configuration not stated)	-9.5%	-7.5%	-2.05%	11.9%	10.1%	8.25%
Nc1nc(N)c2cc(S(=O)(=O)c3ccccc3)ccc2n1	26.1%	8.7%	-8.9%	-4.55%	-26.1%	-40.5%
Cn1c(C(N)=O)cc(=O)n1-c1ccc([N+](=O)[O-])cc1	6.35%	18.7%	4.45%	3.8%	-6%	0.35%
CCOC(=O)COc1c(C)cccc1C	17.6%	5.45%	-2.5%	14.8%	32.5%	12.5%
CC(C)(C)OC(=O)N1CCc2c(n(C/C=C/c3ccccc3)[nH]c2=O)C1	-30.2%	-14.3%	-4.85%	-0.3%	1.55%	-19.4%
COc1ccc(OC)c2c(C(C)=O)cccc12	-35%	-42.1%	-4.2%	-12.8%	-17.2%	-21.7%
CC(=O)N1Cc2ncnc(N)c2C1	-12.3%	-8.9%	-20.7%	-10.6%	-2.35%	-10.4%
COc1ccc(C(C)=O)c(OC(C)=O)c1OC(C)=O	4.05%	0.95%	6.25%	10%	5.8%	17.2%
Nc1nnc2nc(CC(=O)Cc3ccccc3)c(CC(=O)Cc3ccccc3)nn12	0.3%	-5.55%	11.2%	-17.9%	10.7%	9.35%
CC(=O)Nc1ccc(/C=N/Nc2ccccc2)cc1	97.9% (active)	98.8% (active)	98.5% (active)	96.6% (active)	98.5% (active)	98.7% (active)
COc1cc(Cl)ccc1C	-1.2%	-1.75%	5.75%	-14.3%	18.1%	-16.6%
COc1cc(C(=O)CCC(=O)O)c(OC)c(CBr)c1CBr	-20.3%	-0.4%	-2.7%	-23.8%	-2.15%	-13.8%
Cc1c(/C=C\C(=O)c2ccccc2)c2ccccc2n1C	12.7%	-18.6%	2.2%	-21.6%	-15.2%	1.15%
CC1CN(C(=O)C2CCCN(CCc3ccccc3)C2)CC(C)O1 (configuration not stated)	25.4%	2.65%	52.7%	14.8%	2%	22.7%
Clc1cc(Cl)c(SSc2cc(Cl)c(Cl)cc2Cl)cc1Cl	-11.6%	1.15%	-18.1%	-71.5%	0.75%	-22.6%
COc1ccc(Cc2ccc(OC)c3ccccc23)c2ccccc12	9.65%	-2.45%	4.3%	-30.9%	15.2%	-5.25%
CC(=O)Nc1ccc(Br)cc1	0.85%	-5.6%	-18.4%	-34%	-17.1%	0.1%
CSc1nc2c(c(O)c(C)c(=O)n2C2OCC(OC(C)=O)C(OC(C)=O)C2OC(C)=O)c(=O)n1C (configuration not stated)	10.6%	-26.5%	-15.7%	2.9%	2.2%	-1.3%
OC(c1cccc(Cl)c1)C(Cl)Cl (configuration not stated)	-2.55%	-9.45%	-22%	-4.15%	-14.5%	1.95%
O=C(Cc1n[nH]c(=S)nc1CC(=O)c1ccccc1)c1ccccc1	-2.05%	0.85%	5.2%	-17.5%	-27.9%	7.4%

Compound	growth inhibition [1]	growth inhibition [2]	growth inhibition [3]	growth inhibition [4]	growth inhibition [5]	growth inhibition [6]
COCn1cnc2c(F)ncnc21	3.85%	-1.4%	-5.1%	-29.1%	-11.2%	-3.1%
CC(C)C(NC(=O)c1ccccc1C(=O)O)c1ccccc1 (configuration not stated)	6.3%	-7.35%	7.1%	4.45%	29.6%	-3.7%
CCCCC(CC)C1OCC(O)CO1 (configuration not stated)	8.8%	3.3%	2.55%	5.1%	-13.2%	-14.3%
O=C(/C=C/C=C/c1ccc2c(c1)OCO2)N1CCCCC1	-1.5%	-26.4%	12.1%	-22.6%	5.45%	-22.7%
Cc1onc(-c2c(F)cccc2Cl)c1-c1ncc(-c2ccc(Cl)cc2)o1	3.05%	3.3%	29.4%	0.8%	29.8%	16.4%
O=C(NNc1c(F)c(F)c(C(F)(F)F)c(F)c1F)c1ccccc1	3.55%	-19.1%	-10.9%	-64.3%	-14.8%	-19.1%
O=C(OC1COC(n2c(=O)oc3ccc(Cl)cc32)C(OC(=O)c2ccccc2)C1OC(=O)c1ccccc1)c1ccccc1 (configuration not stated)	8%	2.5%	6.8%	-13.2%	-1.1%	10.7%
Cc1cc(C)c(Br)cc1C	4.9%	15%	5.8%	3.4%	3%	-5.35%
COc1ccccc1N/N=c1\c2nc3ccccc3nc1n(-c1ccccc1C)c(=S)n2-c1ccccn1	3.4%	5.1%	16.3%	-0.75%	0.9%	8.85%
COC1OC(COC(c2ccccc2)(c2ccccc2)c2ccccc2)C2SC12 (configuration not stated)	23.9%	10%	-1.05%	14.2%	4.8%	17.6%
C=CCOC(=O)CCCCC	5%	-2.7%	2.65%	7.9%	-3.65%	0.75%
OCCS	-7.35%	5.25%	-8.4%	-21.8%	-3.45%	-4.25%
Cc1ccc2c(c1)C=C/C(=C/c1cc[n+](C)c3ccccc13)N2C	-7.95%	-22.2%	13.3%	-1.05%	-5.8%	1.55%
CC(=O)NC1=NN(C(C)=O)C(C)(c2ccccc2)S1=O (configuration not stated)	9.65%	-1.25%	3.7%	10%	-3.95%	14.7%
COC(=O)c1oc([N+](=O)[O-])c(-c2ccccc2)c1-c1ccccc1	6.95%	12.5%	29.3%	-11.5%	6.85%	24.1%
Nc1nc(SCc2ccc(F)cc2)c2[nH]cnc2n1	16.8%	9.35%	12.6%	-8.8%	12.8%	-21.9%
CC(C)(O)c1cc2nc3ccccc3nc2n1CCO	-19.6%	-22.4%	8.45%	4.25%	4.25%	-14.4%
CN(C)CCNC(=O)c1ccc(C(=O)NCCN(C)C)c2c(C(=O)NCCN(C)C)ccc(C(=O)NCCN(C)C)c12	19.1%	41.3%	37.2%	54.7%	4.5%	8.5%
Cc1ccc(S(=O)(=O)Nn2c(-c3ccccc3)c(C#N)c(-c3ccc([N+](=O)[O-])cc3)c(C#N)c2=O)cc1	-0.65%	16.2%	8.6%	11.6%	20.1%	37%
COc1ccc(CCN=Cc2ccc(Cl)cc2)cc1OC	-3.55%	-28.4%	15.4%	-1.2%	-17.1%	-10.6%
CC(C)CCc1ccc2ccc3cccc4ccc1c2c34	-17.6%	3.55%	-1.15%	-26.3%	-0.85%	-8.1%
